# From PubChem BioAssay (NCI)
# Where “and” joins values, the source holds several entries; their conditions need not be identical. Equal values may be shown once. The panel holds about 83,000 compounds, 20% with a hit somewhere; the sample as a whole holds those more often.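 Note: values are percent growth. 100 is the growth of untreated cells, values between 100 and 0 indicate rising inhibition; between -100 and 0 indicates cell death.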 Calls of active or inactive are those of the source. Rule for the calls: active = growth percent below 10; inactive = the rest.
# Test system: MDA-MB-468 breast
# Experiment: NCI-60 one-dose screen, 48 h (100 = growth as untreated, 0 = no growth, -100 = all killed)
# Details: 10 µM unless noted
row,SMILES,growth
1,Cc1ccc(/C(N)=N/C(N)=N/c2nc3ccccc3s2)cc1,88.8% (inactive)
2,Cc1cc(C)cc(NCCC#N)c1,107% (inactive)
3,CC(C)(C)c1ccc(S(=O)(=O)Oc2ccc3c4c(c(=O)oc3c2)CCCCC4)cc1,23.9% (inactive)
4,O=C(Nc1ccc(N=Cc2ccccc2O)cc1)NC1C=c2ccccc2=CC1 (stereo not given),87.1% (inactive)
5,CN1CCN(Cc2ccc(NC(=O)c3cc(C#Cc4cnc(N)c5ncccc45)n(C)n3)cc2C(F)(F)F)CC1,104% (inactive)
6,COc1cc(NC(=O)c2cccc(-c3cc(=O)c4c(OC)c(OC)c(OC)cc4o3)c2)cc(OC)c1OC,47.4% (inactive)
7,COc1cc(Nc2nc(N[C@H]3CCCC[C@@H]3N)nc3cc[nH]c(=O)c23)cc(OC)c1,-24.5% (active)
8,C[C@]12CC[C@@H]3c4cc(OC(F)F)c(O)cc4CC[C@H]3[C@@H]1CC[C@@H]2OS(N)(=O)=O,-18.9% (active)
9,CCCCCCCCCCCCCCCCNC(=S)N/N=C/c1ccc(O)cc1O,57.1% (inactive)
10,COc1ccc(NNS(=O)(=O)O)cc1,99.3% (inactive)
11,O=C(c1ccc(Cl)cc1)C1[C@H](c2ccc(Cl)cc2)[C@@H](c2ccccc2)NC12C(=O)Nc1ccc(Br)cc12 (stereo not given in full),45.8% (inactive)
12,CN1CCc2nc3sc(C(N)=O)c(N)c3c(-c3cccs3)c2C1,14.2% (inactive)
13,CCOC(=O)c1c(C)[nH]c(C)c1C=O,99.1% (inactive)
14,O=C(N/N=C/[C@H](O)[C@@H](O)[C@@H](O)[C@H](O)CO)c1ccc(NC(=O)c2cccnc2)cc1,105% (inactive)
15,Cc1ccc(C(=O)NCCCNc2nccc(-n3ccc4cccnc43)n2)cc1,95.6% (inactive)
16,COc1cc(C2C3CC4CCCC[C@H]4N3[C@@]3(C(=O)Nc4cc(Cl)ccc43)C2C(=O)c2nc3ccccc3[nH]2)cc(OC)c1OC (stereo not given in full),52.8% (inactive)
17,COc1cccc(-c2nc3sccn3c2-c2ccnc(NCCNC(=O)Nc3cccc(C(F)(F)F)c3)n2)c1,39.6% (inactive)
18,CCOP(=O)(OCC)/C(=C\N1C(=O)CC(=O)NC1=S)C(=O)OC,107% (inactive)
19,CC(=O)CCSc1ccc(OC(C)=O)cc1,101% (inactive)
20,COc1cc(/C=C2\CCCC3=C2N=C2SC=NN2C3c2cc(OC)c(OC)c(OC)c2)cc(OC)c1OC (stereo not given),18.1% (inactive)

row,SMILES,growth
1,Nc1cc2c(cc1Br)-c1c(C(=O)O)cccc1C2O (stereo not given),74.6% (inactive)
2,Nc1nnc2cc(F)ccc2n1,122% (inactive)
3,CN(C)c1cccc2c(S(=O)(=O)N[C@H]3CC[C@H]4[C@@H]5CCc6cc(O)ccc6[C@H]5CC[C@]34C)cccc12,34.5% (inactive)
4,CC(C)C(/C=C/c1[nH]ncc1-c1cc(Cl)ccc1O)N1CCOCC1 (stereo not given),84.9% (inactive)
5,Nc1nc(-c2cc3c(cc2Cl)NC(=O)/C3=C/c2ccc(Cl)cc2)cs1,-14% (active)
6,O=C(NCc1ccccc1)/C(=C/c1ccccc1)NC(=O)c1ccccc1,93.9% (inactive)
7,COc1cc(NC(=O)c2cc(O)c(CC=C(C)C)c(O)c2)cc2c1O[C@]1(C)CC[C@@H](O)C(C)(C)[C@H]1C2,30.8% (inactive)
8,Cc1c2ccncc2c(C)c2c1c1ccccc1n2CCCCCC(=O)O,86.3% (inactive)
9,CCOc1ccc(/C=N\N2CCCCCC2)cc1OCC,111% (inactive)
10,CCCCCCCCCCCCCCCc1cc(O)ccc1N,70.1% (inactive) and 6.15% (active)
11,COc1ccc(-c2[nH]ncc2/C=C/c2cc(C(F)(F)F)[nH]c(=O)n2)cc1,96.1% (inactive)
12,CC(=O)Nc1ccccc1-c1nc2ccccc2s1,93% (inactive)
13,CCC1=C[C@]2(C3CC(=O)N(c4ccccc4)C3=O)CC(C(C)(C)C)C[C@@H]2[C@@H]2C(=O)N(c3ccccc3)C(=O)[C@H]12 (stereo not given in full),90.2% (inactive)
14,CC(O)/C=C/C=C/C(O)CC/C=C/C(=O)NCC(C)(C)O (stereo not given),102% (inactive)
15,O=C(O)c1cn(C2CC2)c2cc(N3CCN(C(=O)N4CCOCC4)CC3)c(F)cc2c1=O,103% (inactive)
16,OCc1ncc(-c2ccccc2)s1,104% (inactive)
17,CCN(CC)CCCC(C)Nc1ccnc2c(OC)cccc12 (stereo not given),117% (inactive)
18,COc1ccc2nc3cc(Cl)ccc3c(NCCCCCN3CCCCC3)c2c1,-53.3% (active)
19,CCC(c1ccc(OC)cc1)C(CC)c1ccc(OCC[N+](C)(C)C)cc1 (stereo not given),19.3% (inactive)
20,CCN(CC)CCNC(=O)n1cc(-c2ccncc2)c(-c2cc(Cl)cc(OC)c2)n1,80.5% (inactive)
